Out of some 360,000 compounds screened, about 2,400 (0.67%) were called active. The full list was thinned out, with actives kept by preference. A number with no mark means an inactive call.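 Rule for the calls: active = compounds whose normalised, plate-corrected inhibition of enzyme fluorescence in the single-dose primary screen is 50% or more; inactive = the rest.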

Experimental findings from PubChem BioAssay AID602261 (Sanford-Burnham Center for Chemical Genomics, 2012) are described below.

The target in the assay is Fatty acid synthase (Homo sapiens) (UniProt P49327). Briefly: FAS thioesterase domain inhibitors, primary screen, biochemical, fluorescence intensity, uHTS (AID 602261).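 Note: 0% = DMSO with enzyme and 100% = substrate without enzyme.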 The note with it: recombinant FAS-TE, OMFH fluorogenic substrate, fluorescence endpoint; at 15 µM; hits give high values.
Fatty acid synthase (Homo sapiens), sequence (P49327 whole entry, looked up, the tested form may be a part): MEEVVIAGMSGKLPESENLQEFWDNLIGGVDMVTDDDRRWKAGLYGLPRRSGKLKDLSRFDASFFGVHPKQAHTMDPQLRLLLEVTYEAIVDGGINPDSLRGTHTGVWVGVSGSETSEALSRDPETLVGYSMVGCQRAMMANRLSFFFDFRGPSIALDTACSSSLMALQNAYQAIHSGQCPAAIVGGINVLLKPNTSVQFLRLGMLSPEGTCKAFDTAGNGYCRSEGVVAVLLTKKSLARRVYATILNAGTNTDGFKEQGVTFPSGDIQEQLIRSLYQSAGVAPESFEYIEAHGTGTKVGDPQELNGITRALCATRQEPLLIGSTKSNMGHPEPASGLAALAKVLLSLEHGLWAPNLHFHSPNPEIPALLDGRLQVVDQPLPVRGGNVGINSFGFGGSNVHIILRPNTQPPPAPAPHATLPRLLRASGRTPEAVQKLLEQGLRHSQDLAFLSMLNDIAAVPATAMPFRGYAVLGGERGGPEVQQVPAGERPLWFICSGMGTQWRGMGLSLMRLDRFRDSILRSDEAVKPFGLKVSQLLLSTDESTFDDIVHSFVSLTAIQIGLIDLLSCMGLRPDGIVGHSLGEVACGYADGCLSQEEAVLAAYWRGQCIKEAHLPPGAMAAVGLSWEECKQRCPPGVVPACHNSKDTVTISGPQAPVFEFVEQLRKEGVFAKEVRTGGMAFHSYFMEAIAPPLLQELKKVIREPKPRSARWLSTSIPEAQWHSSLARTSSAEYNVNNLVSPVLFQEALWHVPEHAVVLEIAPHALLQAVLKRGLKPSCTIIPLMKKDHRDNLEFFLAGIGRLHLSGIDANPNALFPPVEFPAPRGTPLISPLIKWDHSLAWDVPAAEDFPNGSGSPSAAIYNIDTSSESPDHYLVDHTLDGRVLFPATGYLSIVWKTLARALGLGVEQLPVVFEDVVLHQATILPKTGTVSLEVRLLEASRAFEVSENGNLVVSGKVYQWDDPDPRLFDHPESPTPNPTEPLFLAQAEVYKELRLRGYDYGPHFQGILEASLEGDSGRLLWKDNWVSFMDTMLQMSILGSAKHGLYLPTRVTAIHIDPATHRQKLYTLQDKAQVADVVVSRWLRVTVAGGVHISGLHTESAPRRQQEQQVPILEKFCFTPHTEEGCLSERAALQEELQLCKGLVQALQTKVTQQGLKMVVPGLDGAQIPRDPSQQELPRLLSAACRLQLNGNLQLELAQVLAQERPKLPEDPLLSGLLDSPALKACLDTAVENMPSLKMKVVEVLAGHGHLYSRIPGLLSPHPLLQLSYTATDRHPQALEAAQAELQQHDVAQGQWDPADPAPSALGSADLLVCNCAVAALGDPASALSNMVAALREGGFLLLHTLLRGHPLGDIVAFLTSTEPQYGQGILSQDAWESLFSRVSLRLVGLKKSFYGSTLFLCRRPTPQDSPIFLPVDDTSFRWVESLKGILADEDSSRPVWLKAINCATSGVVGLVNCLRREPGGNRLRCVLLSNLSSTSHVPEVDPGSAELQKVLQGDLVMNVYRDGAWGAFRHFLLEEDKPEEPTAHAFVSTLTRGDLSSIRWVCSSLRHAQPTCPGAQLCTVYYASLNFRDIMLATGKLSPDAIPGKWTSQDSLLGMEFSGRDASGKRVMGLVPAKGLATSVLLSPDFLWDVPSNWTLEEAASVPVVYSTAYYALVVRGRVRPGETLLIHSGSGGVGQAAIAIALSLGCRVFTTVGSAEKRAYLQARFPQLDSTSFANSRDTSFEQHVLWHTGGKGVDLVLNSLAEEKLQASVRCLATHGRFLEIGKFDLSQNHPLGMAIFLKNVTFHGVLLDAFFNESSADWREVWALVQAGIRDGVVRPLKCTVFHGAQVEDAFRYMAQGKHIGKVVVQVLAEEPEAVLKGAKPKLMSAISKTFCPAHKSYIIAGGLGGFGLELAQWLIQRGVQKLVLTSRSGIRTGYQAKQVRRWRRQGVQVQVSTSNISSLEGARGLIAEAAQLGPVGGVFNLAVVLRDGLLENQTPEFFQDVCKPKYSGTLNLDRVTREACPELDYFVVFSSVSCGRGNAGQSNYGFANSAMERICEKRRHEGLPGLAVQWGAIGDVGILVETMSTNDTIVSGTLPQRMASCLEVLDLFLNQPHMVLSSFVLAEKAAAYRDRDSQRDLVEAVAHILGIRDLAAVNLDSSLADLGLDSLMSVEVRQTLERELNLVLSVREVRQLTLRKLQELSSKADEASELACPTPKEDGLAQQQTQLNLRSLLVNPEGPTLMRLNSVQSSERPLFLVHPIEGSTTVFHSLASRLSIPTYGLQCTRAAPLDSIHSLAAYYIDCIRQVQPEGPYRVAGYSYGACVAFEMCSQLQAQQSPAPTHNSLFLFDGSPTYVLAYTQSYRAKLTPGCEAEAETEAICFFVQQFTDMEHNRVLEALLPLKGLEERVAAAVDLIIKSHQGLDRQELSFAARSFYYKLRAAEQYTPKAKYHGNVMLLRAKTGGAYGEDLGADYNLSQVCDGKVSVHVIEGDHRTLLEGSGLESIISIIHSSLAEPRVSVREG
`Cc1c(C(=O)NC(C)C2CC3CCC2C3)cccc1[N+](=O)[O-]` (stereo unspecified): the inhibition (in general, the change of the read-out against control, counted positive when it falls) was 11.2%.

Turning to `COc1ccc2c(c1)[C@H]1[C@H](CO2)[C@H](c2ccccc2)[C@]2(C)C(=O)Nc3cc(F)c(F)cc3C(=O)N12`, the inhibition was 71.2% (active). Under `CCCOC(=O)c1ccc(N2C(=O)c3ccccc3C2=O)cc1` stands -2.6%; under `COc1cc(/C=C(/NC(=O)c2ccccc2)C(=O)Nc2cccc(O)c2)c([N+](=O)[O-])cc1OC`, -3.8%; under `COc1cccc(N2C(=O)CN(Cc3ccccc3)C2=S)c1`, -0.9%.

`COc1cccc(NC(=O)C2c3cc(OC)c(OC)cc3C(=O)N(C)C2c2cccnc2)c1` (stereo unspecified): the inhibition is -9.1%. Consider `COc1ccc(CNC(=O)C(=O)NCC2OCCN2C(=O)c2ccc(OC)cc2)cc1` (stereo unspecified), for which the inhibition was -1.4%. As for `CC1(C)CC(=O)C(C2=NC(C)(C)Cc3ccccc32)=C(O)C1`, the inhibition is -7%.

`Nc1c(C(=O)O)cnn1-c1ccccc1`: the inhibition is -1.5%. Take `O=c1oc(-c2ccco2)nc2sc3c(c12)CCCCC3`: the inhibition was 59.2% (active).

On to `CCCCCc1c(Cc2ccccc2)ncn1CCc1ccccc1OC`, for which the inhibition was 11%. For `CC(=O)c1ccc(N2CCN(S(=O)(=O)c3ccc4c(c3)CC(=O)N4C)CC2)cc1`, the inhibition is 8.9%.

As for `O=C(Nc1ccc(S(=O)(=O)N2CCCCCC2)cc1)c1c(F)cccc1F`, the inhibition was 12%. `Cc1nnsc1S(=O)(=O)Cc1ccccc1Cl`: the inhibition was -6.8%. Turning to `COc1ccc(C(=O)NC(=S)N2CCCCC2c2cccnc2)cc1OC` (stereo unspecified), the inhibition was -3.7%. For the molecule `CCN(CC)c1ccc(S(=O)(=O)N2CCOCC2)cc1NC(=O)CSc1cccc[n+]1[O-]`, the inhibition is -33.9%. Next, `CCOc1ccc(CCNC(=O)COC(=O)c2ccc(F)c(S(=O)(=O)N3CCOCC3)c2)cc1OCC`: -4.3%.

As for `COc1ccccc1CNS(=O)(=O)CC12CCC(CC1=O)C2(C)C` (stereo unspecified), the inhibition was 2.9%. Under `COc1ccc2[nH]c3c(c2c1)CCN1C(=O)C(CC(=O)NCCCN(C)C)C[C@H](C(=O)N2CCOCC2)[C@@]31CCC1CCCC1` (stereo partly specified) stands 43.3%; under `COc1ccc2nc(Nc3nc4cc5c(cc4s3)OCCO5)sc2c1`, 66.6% (active).

For the molecule `COc1ccc(NS(=O)(=O)c2cc(NC(=O)/C=C/c3cc(OC)c(OC)c(OC)c3)ccc2N2CCCCC2)cc1`, the inhibition was 50.6% (active). Under `C=C(Cl)COC(=O)C1C2C=CC(C2)C1C(=O)O` (stereo unspecified) stands -6.6%; under `CCC1OC(c2ccc([N+](=O)[O-])cc2)=Nc2ccccc21` (stereo unspecified), 14.7%; under `Cc1cccc(CN2CCN(Cc3cnn(-c4ccccc4F)c3)CC2CCO)n1` (stereo unspecified), -8%. Consider `CCOc1cc(/C=C(/C#N)c2ccc(Cl)cc2)cc(Cl)c1OCC(=O)O`, for which the inhibition was 53.1% (active). Regarding `CC(C)C(=O)Nc1cccc(NC(=O)c2ccc([N+](=O)[O-])cc2Cl)c1`, the inhibition is -13.2%. As for `Cc1nc2c(OCc3cccc(Cl)c3)cccn2c1N(C)CC1CC1`, the inhibition was 17.1%. As to `Cc1ccc(C)c(Cn2cnc3c(oc4ccccc43)c2=O)c1`, the inhibition is 16.6%. Next, `Cc1nn(Cc2ccc(F)cc2)c(C)c1NC(=O)c1noc2c1CCc1ccccc1-2`: 17.6%. Under `CC(C)(C)OC(=O)NCCCCCNC(=O)c1nc[nH]c1C(=O)NCc1ccccc1` stands 8.2%. Under `Cc1ccc(NC(=O)c2nc[nH]c2C(=O)N[C@@H](CCCCNC(=O)OC(C)(C)C)C(=O)OC(C)(C)C)cc1` stands 75.3% (active); under `COc1ccc2nc(N3CCN(C(=O)c4ccc([N+](=O)[O-])o4)CC3)sc2c1`, 10.7%. For the molecule `Cc1cccc([C@@H]2[C@@H]3C(=O)N(C)C(=O)[C@@H]3[C@@H]3C(=O)Nc4ccccc4C(=O)N23)c1`, the inhibition is -6.8%. Under `Cc1nc2ccccc2nc(=O)c1NNc1ccc([N+](=O)[O-])cc1` stands -7.2%; under `CCOC(=O)c1nn(-c2cccc(C)c2)cc1C(=O)c1ccccc1`, 17.5%; under `CCCCOC(=O)NCN1C(=O)C2C3C=CC(C3)C2C1=O` (stereo unspecified), -2.4%. Under `COCCCNC(=O)CNC(=O)c1nn(-c2ccc(OC)cc2)c(=O)c2ccccc12` stands -6.6%. Turning to `COc1cccc(NC(=O)CN(C)C(=O)c2ccccc2CCc2ccccc2)c1`, the inhibition was 23.2%. Next, `COc1ccc(Nc2ncc(F)c(N3CCOCC3)n2)cc1`: -0.3%; `O=C(Nc1cccc([N+](=O)[O-])c1)N1CCc2ccccc2C1`: 52.5% (active). Regarding `O=C(Nc1ccc2ccccc2c1)/C(=C/c1cccc(Br)c1)NC(=O)c1ccco1`, the inhibition is 52.3% (active).

In the case of `CCN(CC)C(CNC(=O)CSc1nnnn1-c1cccc(F)c1)c1ccco1` (stereo unspecified), the inhibition is -1.2%. Take `COc1ccc([N+](=O)[O-])cc1NC(=O)COC(=O)/C=C/c1ccco1`: the inhibition was 71.2% (active).

As to `O=C(COc1ccccc1F)NNC(=O)c1ccc(N2CCCCC2)c([N+](=O)[O-])c1`, the inhibition is 4.2%. Under `O=[N+]([O-])c1ccc(CN2CC(N3CCC(c4ccccc4)CC3)CS2(=O)=O)cc1` (stereo unspecified) stands 69.8% (active); under `N#Cc1c(/N=C/N2CCCC2)oc(-c2ccccc2)c1-c1ccccc1`, 27.6%. As to `O=C(NCCCn1ccnc1)C(=O)NCC1OCCN1S(=O)(=O)c1cc(F)ccc1F` (stereo unspecified), the inhibition was -10.1%. As for `O=C(NCc1ccccc1)C1CCN(C(=O)Cc2ccccc2)CC1`, the inhibition was -4.1%. Under `CC(C)CNC(=O)COC(=O)/C=C/c1ccco1` stands -7.5%; under `Cc1ccc(S(=O)(=O)N2CC[C@H]3[C@@H](C2)C(=O)C[C@@H](c2ccccc2)N3S(=O)(=O)c2ccc(C)cc2)cc1`, 79.6% (active). Next, `NC1=NC(=O)C2(COC(c3ccccc3Cl)OC2)S1` (stereo unspecified): -3.8%. Next, `CCOc1ccc(Br)cc1S(=O)(=O)Nc1cccc(S(=O)(=O)N(CC)CC)c1`: 22.7%; `Cc1ccc(S(=O)(=O)N2C[C@]3(O)C[C@@H]4C(=O)N(c5ccccc5)C(=O)[C@@H]4C[C@]3(OC(=O)NC3CC3)C2)cc1`: 5.3%; `O=C(Cn1nnc2ccccc2c1=O)Nc1cc(C(F)(F)F)ccc1N1CCOCC1`: 5.9%. Take `Cc1ccc(C)c2[nH]c(=O)c(CCNC(=O)CC(C)C)cc12`: the inhibition was -6.6%.

As to `Cc1cccc(C(=O)N2CCN(S(=O)(=O)N3CCCCC3)CC2)c1`, the inhibition was -2.1%. Under `O=C(Nc1cccc(S(=O)(=O)N2CCOCC2)c1)C12CC3CC(CC(C3)C1)C2` stands 9.3%; under `CCc1nnc(NS(=O)(=O)c2ccc(NC(=O)c3cccc(OC(F)(F)C(F)F)c3)cc2)s1`, 15.6%; under `FC(F)(F)c1cccc(-c2cc3ccccc3nc2N2CCCC2)c1`, 18.4%. In the case of `COc1ccc(NC2=CC(=S)NC(C)(C)C2)cc1`, the inhibition is -11%. Next, `C/C(=N\Nc1nc(N2CCOCC2)nc(N2CCOCC2)n1)c1ccc([N+](=O)[O-])cc1`: 57.8% (active); `Cc1ccc(N2C(=O)N3[C@@H]4c5ccccc5OC[C@@H]4[C@@H](c4ccccc4)[C@@]3(C)C2=O)cc1`: 48.3%; `COCCCN1C(=O)C(CC(=O)NCc2cccs2)CC(C(=O)N2CCOCC2)=C1C` (stereo unspecified): -5.4%. `O=[N+]([O-])c1ccc(CN2CC(N3CC=CC3)CS2(=O)=O)cc1` (stereo unspecified): the inhibition was -9.2%. In the case of `O=C(NC1=NCCS1)c1ccc(Cl)s1`, the inhibition was -11.9%.

For `CNC(=O)/C(=C\C=C\c1ccccc1)NC(=O)c1ccc([N+](=O)[O-])cc1`, the inhibition was 88.8% (active).

Consider `O=C(NC1CCCC1)C1c2ccccc2OCC(=O)N1Cc1ccccc1` (stereo unspecified), for which the inhibition was -7.8%. Under `O=C(CC(c1ccccc1)c1ccccc1)NCC(O)c1ccc([N+](=O)[O-])cc1` (stereo unspecified) stands 50.4% (active); under `COc1ccccc1CNC(=O)CCCn1c(=O)c2ccccc2n(CC(=O)NC2CCCC2)c1=O`, -7.6%; under `CC(C)CN(C(=O)CSc1ncnc2sccc12)C1CCS(=O)(=O)C1` (stereo unspecified), -7.9%.

For `Cc1ccc(S(=O)(=O)N2CCN(C(=O)c3ccccc3-c3nc4ccccc4s3)CC2)c(C)c1`, the inhibition was 15.3%. Under `CCc1ccccc1OCC(=O)Nc1nnc(C2CC2)s1` stands -9.2%; under `O=C(N1CCCC1)C12CC3CC(C1)CC(C(=O)N1CCCC1)(C3)C2`, -5.3%. Next, `Cc1noc(C)c1NC(=O)Nc1ccc2c(c1)C(=O)N([C@H](C)CO)C[C@H](C)[C@@H](CN(C)C(=O)Nc1ccccc1)O2`: -5.3%; `O=C(Nc1cccc(-n2cnnn2)c1)c1cccnc1`: -7.9%; `CSCCC(NC(=O)COc1ccccc1)C(=O)OCC(=O)c1cc2ccccc2o1` (stereo unspecified): 70.7% (active). Next, `CCOC(=O)c1ccc(-c2ccc3ncnc(N(C)Cc4sccc4C)c3c2)o1`: 26.5%; `CCOc1cc(-c2nc3cc(C)ccn3c2NCC2CCCO2)ccc1O` (stereo unspecified): -4.4%. For the molecule `CC(C)Oc1ccc(Cc2n[nH]c(=S)n2Cc2ccccc2)cc1Cl`, the inhibition is 57% (active).

With `COc1ccc(CNC(=O)CN2CCC(n3nnc4cc(F)ccc43)CC2)cc1`, the inhibition was 1.6%. `OC(CN1C2=NCCCN2c2ccccc21)c1ccc(Br)cc1` (stereo unspecified): the inhibition was -4.6%. For `O=C1[C@H]2[C@@H](c3ccc(C(F)(F)F)cc3)N[C@]3(CCCN(Cc4ccc(Cl)cc4)C3=O)[C@H]2C(=O)N1Cc1ccccc1`, the inhibition is 41.2%. Turning to `COc1ccc(NS(=O)(=O)c2cc(NC(=O)c3ccc(S(=O)(=O)N(C)C)cc3)ccc2N2CCOCC2)cc1`, the inhibition is 88.6% (active).

Regarding `COc1cccc(NC(=O)COC(=O)/C=C/c2ccco2)c1`, the inhibition was 3.5%. `O=C1OCCN1C(=O)[C@H]1[C@H](c2ccccc2)C(c2ccc(F)cc2)=NN1c1ccccc1`: the inhibition is 41.9%. Consider `COc1ccc(NC(=O)CNc2cc(S(=O)(=O)N3CCOCC3)ccc2N2CCOCC2)c(OC)c1`, for which the inhibition was -2.5%.
